# Assay results published in PubChem BioAssay (NCI).
# This is part of a sample that, as a whole, favours compounds with a hit. Of some 79,000 tested, about 15% had one in any assay. The source made the active and inactive calls. Rule as the data show it: active = growth inhibition above about 70%; inactive = the rest.
# Assay: NCI Yeast Anticancer Drug Screen. Data for the rad18 strain (AID 177)
# Conditions: S. cerevisiae rad18 mutant growth inhibition; at 33.0 µM; hits give high values
# How it was run: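 Yeast carrying a defined DNA damage repair alteration were exposed to compounds. Growth inhibition was expressed relative to vehicle-treated controls.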
row,Compound,growth inhibition
1,COc1ccc(/C=C2\SC(=S)N(/C=C/c3nc4ccccc4[nH]c3=O)C2=O)cc1OC,67% (inactive)
2,N#CN=Nc1cc(Cl)c(N=NC#N)cc1Cl,14% (inactive)
3,Cc1ccc(S(=O)(=O)Oc2cc(Cl)c(Cl)cc2Cl)cc1,-3% (inactive)
4,c1ccc2c(c1)Oc1cccc3cccc-2c13,56% (inactive)
5,O=C(c1ccc(Cl)cc1Cl)C(Cl)Cl,76% (active)
6,CC(C)C1=CCC2C(=C1)CCC1C(C)(C(=O)O)CCCC21C (centres undefined) (tested in a mixture with another compound),15% (inactive)
7,COc1cc(/C=C2\CCc3ccccc3C2=O)cc(OC)c1OC,35% (inactive)
8,CC(=O)[O][Bi]([c]1ccccc1)[c]1ccccc1,91% (active)
9,S=C(N/N=C/c1ccccn1)Nc1ccc(Cl)cc1,2% (inactive)
10,COc1cc(CC2CC(c3ccc4c(c3)OCO4)OC2=O)cc(OC)c1OC (centres undefined),0% (inactive)
11,CNC1C(OC2C(OC3C(O)C(O)C(N=C(N)N)C(O)C3N=C(N)N)OC(C)C2(O)CO)OC(CO)C(O)C1O (centres undefined),35% (inactive)
12,NNC(=O)CCc1ccc2ccc3ccccc3c2c1,38% (inactive)
13,Oc1ccc2ccccc2c1C(c1ccc(Cl)cc1)c1c(O)ccc2ccccc12,50% (inactive)
14,CCCCN(CCCC)CCSc1ccc(Cl)cc1,2% (inactive)
15,CCC(C)COC(=O)c1ccc(N=Cc2ccc(C=Nc3ccc(C(=O)OCC(C)CC)cc3)cc2)cc1 (centres undefined),13% (inactive)
16,CC1(C)C(=O)OC(n2cc(F)c(=O)[nH]c2=O)C1=O (centres undefined),21% (inactive)
17,O=[N+]([O-])CC(SCc1ccccc1)c1ccc2c(c1)OCO2 (centres undefined),98% (active)
18,COc1cc2c(cc1[N+](=O)[O-])C(=O)C(Br)(Br)CCC2,99% (active)
19,OCC1OC(OCC(O)C(O)C(O)C(/C=N/Nc2ccccc2)=N/Nc2ccccc2)C(O)C(O)C1O (centres undefined),39% (inactive)
20,COc1ccc(N=C2C(=O)Nc3ccc(Br)cc32)cc1,-30% (inactive)
21,Cn1c(=O)c2ccccc2c2ccccc21,83% (active)
22,CC[n+]1ccc2c(C)c3[nH]c4ccc(O)cc4c3c(C)c2c1,-6% (inactive)
23,CC(=O)ON1C(=O)c2cccc3cccc(c23)C1=O,97% (active)
24,COc1ccc2ccc3ccccc3c2c1C=O,9% (inactive)
25,OC1CCCc2c1cc1ccc3cccc4ccc2c1c34 (centres undefined),98% (active)

# Same assay, conditions: S. cerevisiae rad18 mutant growth inhibition; at 100.0 µM; hits give high values
row,Compound,growth inhibition
1,CCN(CC)CC[n+]1ccc2c(C)c3[nH]c4ccc(O)cc4c3c(C)c2c1,58% (inactive)
2,O=[n+]1c2ccc(Cl)cc2n([O-])c2ccc(Cl)cc21,63% (inactive)
3,CCOP(=O)(OCC)C(Cc1ccccc1)N=C(c1ccccc1)c1ccccc1 (centres undefined),98% (active)
4,CC[C@@]1(O)C(=O)OCc2c1cc1n(c2=O)Cc2cc3c(N)cccc3nc2-1,-23% (inactive)
5,COC1C=COC2(C)Oc3c(C)c(O)c4c(c3C2=O)/C(=N/C2CCC(O)OC2C)C=C(NC(=O)/C(C)=C\C(=O)C2CC2C(O)C(C)C(O)C(C)C(OC(C)=O)C1C)C4=O (centres undefined),48% (inactive)
6,COc1cc2c(c(OC)c1OC)-c1c(cc3c(c1OC)OCO3)CC(C)C(C)(O)C2OC(=O)c1ccccc1 (centres undefined),46% (inactive)
7,O=c1ssc2ncccc12,99% (active)
8,O=C1C2C(C(=O)N1c1ccc(OCc3ccccc3)cc1)C1c3ccccc3C2C2CCCCN21 (centres undefined),81% (active)
9,COc1ccc(-c2cn(-c3ccc(I)cc3)c3ncnc(N)c23)cc1,0% (inactive)
10,CCOC(=O)C(NC(=O)c1ccccc1)(N1CCN(c2cc3c(cc2F)c(=O)c(C(=O)O)cn3C2CC2)CC1)C(F)(F)F (centres undefined),6% (inactive)
11,C/C(=N\O)C1CC2C=C(C#N)C1N(Cc1ccccc1)C2 (centres undefined),86% (active)
12,CC/C(=C(\c1ccccc1)c1ccc(OCCN(C)C)cc1)c1ccccc1,98% (active)
13,COc1ccccc1N=NC(C(=O)c1ccccc1)C(=O)c1ccccc1,98% (active)
14,CC(O)C(O)C(O)C(/C=N\Nc1ccccc1)=N/Nc1ccccc1 (centres undefined),99% (active)
15,COc1ccc(/C=C2\SC(=S)N(/C=C/c3nc4ccccc4[nH]c3=O)C2=O)cc1OC,85% (active)
16,N#CN=Nc1cc(Cl)c(N=NC#N)cc1Cl,82% (active)
17,Cc1ccc(S(=O)(=O)Oc2cc(Cl)c(Cl)cc2Cl)cc1,11% (inactive)
18,c1ccc2c(c1)Oc1cccc3cccc-2c13,71% (active)
19,O=C(c1ccc(Cl)cc1Cl)C(Cl)Cl,98% (active)
20,CC(C)C1=CCC2C(=C1)CCC1C(C)(C(=O)O)CCCC21C (centres undefined) (tested in a mixture with another compound),88% (active)

row,Compound,growth inhibition
1,COc1cc(/C=C2\CCc3ccccc3C2=O)cc(OC)c1OC,73% (active)
2,CC(=O)[O][Bi]([c]1ccccc1)[c]1ccccc1,94% (active)
3,S=C(N/N=C/c1ccccn1)Nc1ccc(Cl)cc1,67% (inactive)
4,COc1cc(CC2CC(c3ccc4c(c3)OCO4)OC2=O)cc(OC)c1OC (centres undefined),10% (inactive)
5,CNC1C(OC2C(OC3C(O)C(O)C(N=C(N)N)C(O)C3N=C(N)N)OC(C)C2(O)CO)OC(CO)C(O)C1O (centres undefined),-12% (inactive)
6,NNC(=O)CCc1ccc2ccc3ccccc3c2c1,66% (inactive)
7,Oc1ccc2ccccc2c1C(c1ccc(Cl)cc1)c1c(O)ccc2ccccc12,87% (active)
8,CCCCN(CCCC)CCSc1ccc(Cl)cc1,89% (active)
9,CCC(C)COC(=O)c1ccc(N=Cc2ccc(C=Nc3ccc(C(=O)OCC(C)CC)cc3)cc2)cc1 (centres undefined),22% (inactive)
10,CC1(C)C(=O)OC(n2cc(F)c(=O)[nH]c2=O)C1=O (centres undefined),28% (inactive)
11,O=[N+]([O-])CC(SCc1ccccc1)c1ccc2c(c1)OCO2 (centres undefined),98% (active)
12,COc1cc2c(cc1[N+](=O)[O-])C(=O)C(Br)(Br)CCC2,95% (active)
13,OCC1OC(OCC(O)C(O)C(O)C(/C=N/Nc2ccccc2)=N/Nc2ccccc2)C(O)C(O)C1O (centres undefined),81% (active)
14,COc1ccc(N=C2C(=O)Nc3ccc(Br)cc32)cc1,-28% (inactive)
15,Cn1c(=O)c2ccccc2c2ccccc21,91% (active)
16,CC[n+]1ccc2c(C)c3[nH]c4ccc(O)cc4c3c(C)c2c1,6% (inactive)
17,CC(=O)ON1C(=O)c2cccc3cccc(c23)C1=O,97% (active)
18,COc1ccc2ccc3ccccc3c2c1C=O,83% (active)
19,OC1CCCc2c1cc1ccc3cccc4ccc2c1c34 (centres undefined),92% (active)
